# Screening results as filed in PubChem BioAssay.
# G9a inh – qHTS Assay for Inhibitors of Histone Lysine Methyltransferase G9a; Potency, µM (series often up to 102 µM), without a hit: at the highest dose activity, negative = inhibition, hits mostly inhibitors; Histone-lysine N-methyltransferase EHMT2 (Homo sapiens), Q96KQ7; 8.8% of 350,000 active; G9a H3K9 monomethylation, AlphaScreen, 2 h; also: % is scaled to controls: 0 for no effect and ±100 for the full control effect; nearly all actives have a fitted effect of over 75% in size
# Target sequence (Q96KQ7 913-1193 limits assumed): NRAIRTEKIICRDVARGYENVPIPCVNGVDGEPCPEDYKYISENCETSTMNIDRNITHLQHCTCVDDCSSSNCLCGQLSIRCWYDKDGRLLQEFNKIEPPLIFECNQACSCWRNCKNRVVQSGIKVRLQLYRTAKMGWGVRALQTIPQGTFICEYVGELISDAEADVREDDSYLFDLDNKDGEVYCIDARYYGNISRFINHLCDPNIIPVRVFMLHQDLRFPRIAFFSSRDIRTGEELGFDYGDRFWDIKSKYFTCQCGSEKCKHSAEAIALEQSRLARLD
#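 Step 1: enzyme (final 20 nM) with compound, 15 min RT. Step 2: substrate peptide 500 nM and SAM 20 uM, 2 h RT. Step 3: anti-H3K9me1 antibody and AlphaScreen beads, 10 min, then plate read.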
# JMJD2A Tudor – qHTS Assay for Inhibitors of JMJD2A-Tudor Domain. AlphaScreen JMJD2A-Tudor / H3K4me3 peptide binding. Potency, µM (titrated, usually from 114 µM), without a hit: at the top dose activity change, negative = inhibition, actives largely listed as inhibitors. 4.4% of 390,000 active. AID 504339, 2011; also: % is scaled to controls: 0 for no effect and ±100 for the full control effect; nearly all actives have a fitted effect of over 50% in size
# BAZ2B inh – qHTS Assay for Inhibitors of BAZ2B; 4.4% of 360,000 active; Potency, µM (doses to about 114 µM), for the others: at the highest dose activity change, negative = inhibition, usual class: inhibitors; AID 504333, 2011; AlphaScreen BAZ2B-H3K14Ac peptide displacement; Bromodomain adjacent to zinc finger domain protein 2B (Homo sapiens), Q9UIF8; also: % is scaled to controls: 0 for no effect and ±100 for the full control effect; nearly all actives have a fitted effect of over 60% in size
#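 AlphaScreen luminescence quantifies BAZ2B engagement of H3K14Ac peptide; the protein and biotinylated peptide are both at 50 nM final, buffer PBS pH 7.4 with 0.01% Tween-20, all steps at room temperature.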
# HP1b chromo inh – HTS for Inhibitors of HP1-beta Chromodomain Interactions with Methylated Histone Tails. 0.56% of 390,000 active. AlphaScreen HP1-beta / biotin-H3K9me3 peptide binding. Chromobox protein homolog 1 (Homo sapiens), P83916. Potency, µM (titrated, usually from 114 µM), inactives show top-dose activity change, negative = inhibition, usual class: inhibitors. AID 540317, 2011; also: nearly all actives have a fitted effect of over 70% in size
# Target sequence (P83916 whole entry, looked up): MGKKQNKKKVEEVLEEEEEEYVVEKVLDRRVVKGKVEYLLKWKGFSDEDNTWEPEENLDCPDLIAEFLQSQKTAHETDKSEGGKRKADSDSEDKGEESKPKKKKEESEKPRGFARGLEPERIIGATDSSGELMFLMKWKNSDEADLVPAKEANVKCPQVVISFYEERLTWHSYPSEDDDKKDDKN
#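 Compound inhibition of the preformed complex between 50 nM HP1-beta and 50 nM biotinylated H3K9me3 peptide was read by AlphaScreen. Buffer was PBS pH 7.4 with 0.01% Tween-20. Incubations ran 30 min at room temperature, with 10 ug/mL donor/acceptor beads.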
# Sfp inh – qHTS Assay for Inhibitors of Bacillus subtilis Sfp phosphopantetheinyl transferase (PPTase); Potency, µM, for the others: largest response in the series, negative = inhibition, usual class: inhibitors; 3.5% of 310,000 active; Biochemical Sfp PPTase activity, qHTS; 4'-phosphopantetheinyl transferase ffp (Bacillus subtilis), Q9F4F7; AID 1490, 2009;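 also: the enzyme is Sfp with the accession as filed and its product quenches rhodamine fluorescence; 0% = enzyme reaction without inhibitor and -100% = no enzyme wells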
#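 Fluorescence-quenching assay: 15 nM Sfp-PPTase preincubated 15 min at room temperature with compound, then 5 uM rhodamine-CoA and 12.5 uM BHQ-2-labelled YbbR peptide added. Fluorescence (ex 525/em 598 nm) read at start and after 30 min; difference gives rate.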
# Starred values were filed as active, the others as inactive; ? = inconclusive; . = no result given; [ ] = remark or other dose. Rows were chosen to be rich in hits. Some 12% of all compounds tested hit in one or more screens of this group. Calls follow the shape of the dose curve; as a rule, active = well fitted curve in the direction sought with a large enough effect; inconclusive = small, poorly fitted or top-dose-only effect, or another doubt; inactive = no such curve, though single readings can be large; an effect the other way counts as inactive or inconclusive. Potency is read from the fitted curve at half-maximal effect.
SMILES,G9a inh,JMJD2A Tudor,BAZ2B inh,HP1b chromo inh,Sfp inh
COc1ccc(/C=C\c2nccc3c2[nH]c2ccccc23)cc1,.,35.4%[57.1 µM],.,50.6%[57 µM],.
Cc1ccc(N/N=C/c2ccc3c(c2)OCCO3)cc1Cl,8.91µM*,?,10.7%,?,-9.9%
Cc1ccccc1OCC(=O)NNC(=O)C1CCCCC1C(=O)O (centres undefined),?,-12.8%,5.6%,37.1%,-6.5%
CC(C)NC(=O)CN(C(=O)CCC(=O)Nc1nccs1)c1ccc(C(C)C)cc1,-0.4%,-7.2%,?,52.8%,9.0%
COc1ccc(CNC(C)C2COc3ccccc3O2)c(OC)c1 (centres undefined),10µM*,3.55µM*,50.1µM*,?,-20.4%
O=[N+]([O-])c1ccc(/C=N/N2CCN(Cc3ccccc3)CC2)cc1,50.1µM*,44.7µM*,12.6µM*,?,-0.9%
CCOC(=O)Cn1nc(C)n(-c2cccc(Cl)c2)c1=O,-5.1%,-7.2%,-4.4%,13.0%,-15.1%
CCCC(c1nnnn1CC1CCCO1)N1CCN(c2cc(Cl)ccc2C)CC1 (centres undefined),-9.8%[59 µM],-21.2%[11.4 µM],?,49.0%,2.1%
O=C1c2cccc3c([N+](=O)[O-])ccc(c23)C(=O)N1c1nccs1,?,-10.4%,0.3%,14.1%,15.2%
O=C(NCc1n[nH]c(=S)n1-c1ccc(Br)cc1)c1ccc(S(=O)(=O)N2CCOCC2)cc1,3.16µM*,?,-5.3%,27.7%,-0.4%
COc1ccc(CCCCCCOCc2ccccc2)cc1,-4.3%[0.501 µM],133.6%,468.2%,219.2%,.
COc1ccc(N2C(=O)C(CC(=O)Nc3ccccc3)N(Cc3cccs3)C2=O)cc1 (centres undefined),.,-13.2%,0.5%,53.4%,-1.0%
N#Cc1c(-n2ncnc2-c2ccc(F)cc2)sc2c1CCCCC2,?,?,7.08µM*,?,.
Cn1cnnc1Sc1nc2ccccc2nc1NS(=O)(=O)c1ccccc1,50.1µM*,-14.3%,?,36.5%,1.0%
CCCCn1c(=O)c2ccccc2n2c(=S)[nH]nc12,1.26µM*,3.55µM*,?,-19.3%,?
O=C(/C=C/c1ccccc1)NC(=S)NNC(=O)c1ccco1,10µM*,-5.4%,-1.1%,14.8%,-6.1%
COc1ccccc1-n1c(-c2ccccc2)n[nH]c1=S,.,2.82µM*,-24.0%,11.8%,70.8µM*
CC(C)CC(=O)N1CCN(c2ccc([N+](=O)[O-])c(NCc3ccccc3)c2)CC1,.,50.1µM*,.,?,.
Oc1cccc2c(NC(=S)Nc3ccc(SC(F)F)cc3)cccc12,39.8µM*,?,44.7µM*,?,?
Cc1ccc(C(=O)Nc2nnc(Cc3ccccc3)s2)cc1,-9.3%[2.33 µM],-5.7%,5.5%,46.0%,6.6%
CCc1ccc(S(=O)(=O)NC2CCCCNC2=O)cc1 (centres undefined),18.3%,-5.4%,2.9%,71.7%,20.3%
O=C(CSc1nnc2ccc(-c3ccncc3)nn12)Nc1ccc(F)cc1,6.31µM*,-4.1%,-26.0%,4.3%,.
O=C(c1cc(-c2cccc(O)c2)on1)N1CCN(C(c2ccccc2)c2ccccc2)CC1,44.7µM*,?,-7.5%,9.0%,18.5%
Cc1ccc(NC(=O)Cn2c(=O)oc3cc(S(=O)(=O)N4CCCC4)ccc32)cc1F,6.8%[59 µM],-7.4%,2.9%,22.2%,.
O=C(c1ccc(COc2ccc(Cl)cc2)cc1)N1CCCCC1,84.9%,22.9%,6.0%,90.5%,-17.3%
SMILES,G9a inh,JMJD2A Tudor,BAZ2B inh,HP1b chromo inh,Sfp inh
CN(C)S(=O)(=O)c1cccc(NC(=S)N(CCC#N)Cc2cccnc2)c1,-8.8%,-13.3%,.,28.0%,6.0%
CCC(C(=O)NC1CCCCC1)n1nc(C)c2c(C)n(-c3ccccc3)nc2c1=O (centres undefined),41.3%,-9.8%,-1.8%,38.4%,5.4%
Brc1cnc(N2CCCC2)nc1N1CCOCC1,-7.5%[12.7 µM],4.5%,2.8%,38.9%,6.6%
CC(NC(=O)c1ccco1)C1COc2ccccc2O1 (centres undefined),25.1µM*,56.2µM*,50.1µM*,-6.2%,4.8%
COc1cccc(CN(C)C(=O)c2sccc2-c2ccccc2)c1OC,71.5%,-3.4%,-12.9%,27.9%,3.8%
CCCCNc1nc(=S)[nH]c2cc(OC)c(OC)cc12,-3.2%[12.7 µM],?,?,15.2%,?
CC(C(=O)Nc1ccc(C#N)cc1)N(C)CC(=O)N(C)c1c(N)n(Cc2ccccc2)c(=O)[nH]c1=O (centres undefined),.,-16.6%,.,2.8%,.
Cc1cnn(-c2cc(N/N=C/c3cccc(F)c3)ncn2)c1,8.7%[59 µM],-7.9%,-4.1%,23.6%,-6.6%
O=C(Oc1cccc(NC2=NS(=O)(=O)c3ccccc32)c1)c1cccnc1,.,-12.5%,-14.9%,39.2%,20.3%
COc1ccc(C(=O)CSc2nnc(C3CCCCC3)n2N)c(OC)c1,-6.9%[12.7 µM],-21.8%,-3.7%,28.2%,-3.0%
CCOC(=O)CSc1nc2c(sc3ccccc32)c(=O)n1CCO,2.0%[59 µM],56.2µM*,-19.7%,-34.5%,.
COc1ccc(C(=O)/C=C/c2ccccc2)c(O)c1,?,?,44.7µM*,?,20µM*
COc1cccc(CSc2nc3ccccc3cc2C=O)c1,4.5%[59 µM],0.8%,-0.9%,35.5%,-9.4%
O=C(CN1CCOCC1)Nc1ccc2c(c1)OCCO2,20µM*,31.6µM*,50.1µM*,?,?
CC(C)C1Cc2c(C#N)c(N)sc(=S)c2CO1 (centres undefined),7.94µM*,50.1µM*,?,?,28.2µM*
Cc1c(NC(=O)OCCNC(=O)Nc2ccccc2)sc(=S)n1C,?,-7.5%,-3.3%,-22.1%,-24.0%
CCn1c(-c2ccc(F)cc2)n[nH]c1=S,?,5.01µM*,9.9%,25.0%,-25.4%
O=C(CN1CCN(c2ccccc2)CC1)Nc1ccc2c(c1)OCCO2,-7.9%,-24.5%,-18.2%,1.7%,16.0%
Cn1c(=O)c2c(nc(NCc3ccccc3)n2C)n(C)c1=O,7.7%[12.7 µM],-14.6%,2.7%,20.6%,6.6%
Cc1ccc(OCc2ccc(C(=O)N3CCCC3)o2)c([N+](=O)[O-])c1,?,-15.8%,-16.9%,8.0%,7.9%
c1cncc(CSc2ccc(-c3ccc4c(c3)OCO4)nn2)c1,50.1µM*,-13.0%,.,35.4%,-14.3%
CCCn1c(=O)c2ccccc2n2c(SCC(=O)c3ccc(F)cc3)nnc12,3.0%[2.33 µM],.,11.6%,.,-10.6%
